Reference: PubChem BioAssay AID1671192 (National Center for Advancing Translational Sciences (NCATS), 2021)
Inconclusive results are not listed. A number with no mark means an inactive call. The call rests on the fitted dose curve; in most records, active means well fitted curve in the direction sought with a large enough effect; inconclusive means small, poorly fitted or top-dose-only effect, or another doubt; inactive means no such curve, though single readings can be large or run the other way.

Biological target: Polyunsaturated fatty acid lipoxygenase ALOX15 (Homo sapiens) (UniProt P16050)
Sequence (P16050 whole entry, looked up): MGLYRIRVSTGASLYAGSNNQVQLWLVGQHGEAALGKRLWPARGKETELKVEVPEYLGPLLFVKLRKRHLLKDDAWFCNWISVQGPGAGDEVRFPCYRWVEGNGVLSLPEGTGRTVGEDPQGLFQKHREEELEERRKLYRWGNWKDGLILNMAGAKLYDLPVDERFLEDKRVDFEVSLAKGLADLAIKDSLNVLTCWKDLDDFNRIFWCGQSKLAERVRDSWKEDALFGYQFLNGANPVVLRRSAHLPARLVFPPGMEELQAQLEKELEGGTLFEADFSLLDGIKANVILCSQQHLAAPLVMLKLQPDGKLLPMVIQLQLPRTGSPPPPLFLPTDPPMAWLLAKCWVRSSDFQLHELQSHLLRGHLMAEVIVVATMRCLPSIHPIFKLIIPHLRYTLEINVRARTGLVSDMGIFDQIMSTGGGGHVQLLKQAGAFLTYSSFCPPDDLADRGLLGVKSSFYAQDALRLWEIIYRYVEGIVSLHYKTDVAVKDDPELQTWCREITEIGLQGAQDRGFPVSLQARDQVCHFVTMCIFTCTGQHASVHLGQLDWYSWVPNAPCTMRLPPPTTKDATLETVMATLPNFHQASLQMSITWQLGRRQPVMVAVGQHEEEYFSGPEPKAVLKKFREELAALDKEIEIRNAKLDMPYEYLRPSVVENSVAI
Test: Counterscreen qHTS for inhibitors of human arachidonate 12S-lipoxygenase (ALOX12): ALOX15 Assay; further: 0% is about no effect
Conditions: purified ALOX15 enzyme activity; series mostly up to 110 µM; activity change, negative = inhibition: at the top concentration
How it was run: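 Purified human ALOX15 (15hLO-1) at 40 nM in 25 mM HEPES, 0.01% Triton X-100, pH 7.5, preincubated with compound 15 min at RT. Then 50 uM arachidonic acid for 30 min; hydroperoxide detected by Fe-xylenol orange as the 573/405 nm absorbance ratio.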

Row | Compound | activity change, negative = inhibition
1 | CCOCCCNc1ncnc2c1CN(C1CCCNCC1)C(=O)CN2C (stereo not drawn) | 1.99%
2 | CC(CO)Nc1ncnc2c1CN(C1CCCNCC1)C(=O)CN2C (stereo not drawn) | -29% [at 146 µM]
3 | CC(C)c1nc2c(c(-c3ccc(Cl)cc3)n1)CCN(Cc1cccc3ccccc13)CC2 | -12.9%
4 | CC(=O)Nc1ccc(CN2CCCC23Cc2ccccc2CN(C(=O)CCC(=O)O)C3)cc1 (stereo not drawn) | -10.9%
5 | O=[S+]([O-])(c1ccccc1)N1CC(Oc2ccc(F)c(F)c2)C1 | -9.6% [at 146 µM]
6 | O=C1NCc2ccccc2CC12CCN(Cc1ccccc1F)C2 (stereo not drawn) | 1.86% [at 146 µM]
7 | O=C(NCc1ccncc1)c1cc(C2CC2)nc2c1c(C1CCCN1)nn2-c1ccccc1 (stereo not drawn) | 5.49%
8 | CCCCCNc1ncnc2c1CN(C1CCNCC1)C(=O)CN2C | -5.83% [at 146 µM]
9 | COCCCNc1nc2c(S(=O)(=O)c3c(C)cc(C)cc3C)nnn2c2ccccc12 | -27.7%
10 | CC[C@@H](Nc1ncnc2c1CN(C1CCNCC1)C(=O)CN2C)c1ccccc1 | -19.1%
11 | C[S+](=O)([O-])N1Cc2ccccc2CC2(CCCN2CC2CCNCC2)C1 (stereo not drawn) | 4.72%
12 | CNC(C)c1ccc(Oc2ccccc2)cc1 (stereo not drawn) | 6.86% [at 146 µM]
13 | O=C(c1ccccc1)N1CCCC2(CC(c3cccnc3)=NO2)C1 (stereo not drawn) | -15.9% [at 146 µM]
14 | Cc1noc(C)c1S(=O)(=O)N1CCC(N2CCOC2=O)CC1 | -4.98% [at 146 µM]
15 | Cc1ccc(C(=O)N2CCCC3(CC(c4cccnc4)=NO3)C2)cc1 (stereo not drawn) | -12.4% [at 146 µM]
16 | CN1CC(=O)N(C2CCNCC2)Cc2c(NCCOc3ccccc3)ncnc21 | -4.67%
17 | Cn1cccc1CN1CCCCC12Cc1ccccc1CNC2=O (stereo not drawn) | 242% [at 146 µM]
18 | Cn1nc(C2CCCNC2)c2c(C(=O)NC3CC3)cc(C3CC3)nc21 (stereo not drawn) | -5.86% [at 146 µM]
19 | CCN1CCCCC12Cc1ccccc1CN(C(=O)C1CCN(C)CC1)C2 (stereo not drawn) | -5.74%

Row | Compound | activity change, negative = inhibition
20 | CNC(c1ccccc1)c1ccccc1 | -18% [at 146 µM]
21 | CN1CC(=O)N(C2CCNCC2)Cc2c(NC3CCCCC3)ncnc21 | -5.17%
22 | CN1CC(=O)N(c2ccc(Cl)cc2)Cc2c(NC3CCNCC3)ncnc21 | -20.7%
23 | CCN(CC)CC(C)NC (stereo not drawn) | -25.9% [at 343 µM]
24 | CN1CCC2(Cc3ccccc3CN(C(=O)CCN)C2)C1 (stereo not drawn) | 1.33% [at 146 µM]
25 | O=[S+]([O-])(c1ccncc1)c1nnn2c1nc(NCc1ccc(F)cc1)c1ccccc12 | -0.991%
26 | COc1ccc(CC(=O)N2Cc3ccccc3CC23CCCN([S+](C)(=O)[O-])C3)cc1 (stereo not drawn) | 7.85%
27 | O=Cc1ccc(-c2ccc(O)cc2)cc1 | -0.934% [at 233 µM]
28 | Cc1ccc(-c2cccc(C=O)c2)cc1Cl | -27.3% [at 233 µM]
29 | CCCC(=O)N1Cc2ccccc2CC2(CCCN(C)C2)C1 (stereo not drawn) | -26% [at 146 µM]
30 | COCCNC(=O)c1cc(C)nc2onc(C3CCCNC3)c12 (stereo not drawn) | -17.9% [at 146 µM]
31 | O=C(O)CCCC(=O)N1Cc2ccccc2CC2(CCCCN2CCc2ccccc2)C1 (stereo not drawn) | -14.5%
32 | Cc1ccc(CN2CCCC23Cc2ccccc2CNC3=O)cc1 (stereo not drawn) | 8.05% [at 146 µM]
33 | NCCCC(=O)N1CCC2(CC1)CC(NC(=O)CN)c1ccccc12 (stereo not drawn) | -21%
34 | NC(Cc1ccccc1)C(=O)N1CCC2(CC1)CN(C(=O)c1ccc(Cl)cc1)CCO2 (stereo not drawn) | -6.02%
35 | CN1CC(=O)N(C2CCCNC2)Cc2c(NCCO)ncnc21 (stereo not drawn) | -14.4% [at 146 µM]
36 | COc1ccc(CNc2ncnc3c2CN(C2CCNC2)C(=O)CN3C)cc1OC (stereo not drawn) | -20.1%
37 | Cc1cccc(CN2CCCC23Cc2ccccc2CNC3=O)c1 (stereo not drawn) | -11% [at 146 µM]
38 | Cc1cc(C)c(S(=O)(=O)c2nnn3c2nc(NCCCOC(C)C)c2ccccc23)c(C)c1 | -24%
